This is a sample that favours compounds with a hit; in the whole collection about 12% have one here.
PI5P4K alpha inh = PI5P4K alpha (human) kinase inhibition | P48426 | PI5P4Kalpha enzyme, ADP-Glo luminescence, 60 min; active compounds read low | max response, % | 1.2% of 330,000 active | AID 652105; active means max response of -50% or lower; inconclusive means between -30% and -50%; inactive means -30% or higher; further: value at the top dose of about 77 µM; on the % scale 0 is the no-effect control and ±100 the full control effect
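Reactions run in 0.038 M HEPES pH 7.4, 0.28 mM EGTA, 0.1% CHAPS and 5% DMSO, with PI5P4Kalpha, substrate, compound and 5 microM ATP final, one hour at room temperature. Readout is ADP-Glo luminescence.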
PLK1 PBD inh = blocks phosphopeptide binding to human PLK1 polo-box domain. Potency, µM, for inactives: max response, negative = inhibition, actives largely listed as inhibitors. AID 720504. P53350. 2.8% of 360,000 active. Plk1 PBD binding of FITC phosphopeptide, fluorescence polarization; further: potency means the concentration at half of the fitted maximal effect; series mostly up to about 57 µM; on the % scale 0 is the no-effect control and ±100 the full control effect; nearly all actives have a fitted effect of over 65% in size
HP1b chromo inh = blocks HP1-beta chromodomain binding to methylated histone tails; P83916; AlphaScreen HP1-beta / biotin-H3K9me3 peptide binding; Potency, µM (highest dose often 114 µM), inactives show at the top dose activity change, negative = inhibition, most hits filed as inhibitors; 0.56% of 390,000 active; AID 540317; further: potency means the concentration at half of the fitted maximal effect; nearly all actives have a fitted effect of over 70% in size
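HP1-beta protein (50 nM final) preincubated 30 min at room temperature with biotinylated H3(1-18)K9me3 peptide (50 nM) in PBS pH 7.4, 0.01% Tween-20, then compound added for 30 min. AlphaScreen streptavidin donor/nickel chelate acceptor beads (10 ug/mL final), 30 min dark, luminescence read.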
BAZ2B block = BAZ2B (human) inhibition; 4.4% of 360,000 active; Q9UIF8; AlphaScreen BAZ2B-H3K14Ac peptide displacement; Potency, µM (top dose mostly 114 µM), without a hit: at the top dose activity change, negative = inhibition, usual class: inhibitors; further: potency means the concentration at half of the fitted maximal effect; on the % scale 0 is the no-effect control and ±100 the full control effect; nearly all actives have a fitted effect of over 60% in size
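Inhibition is scored as reduced AlphaScreen emission. The BAZ2B/b-H3(5-23)K14Ac complex (50 nM each) in PBS pH 7.4, 0.01% Tween-20 meets compound (up to 110 uM) for 30 min at RT before bead addition.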
G9a inh = blocks human histone lysine methyltransferase G9a; 8.8% of 350,000 active; Q96KQ7; Potency, µM (highest dose often 102 µM), for the others: at the top dose activity, negative = inhibition, hits mostly inhibitors; G9a H3K9 monomethylation, AlphaScreen, 2 h; AID 504332; further: potency means the concentration at half of the fitted maximal effect; on the % scale 0 is the no-effect control and ±100 the full control effect; nearly all actives have a fitted effect of over 75% in size
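Quantitative HTS format: methyltransferase activity on a biotin-tagged H3K9 peptide is measured by AlphaScreen, using a rabbit anti-monomethyl-H3K9 antibody with streptavidin donor and anti-IgG acceptor beads. Final levels are 20 nM enzyme, 500 nM peptide, 20 uM SAM; 2 h RT.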
JMJD2A Tudor = JMJD2A Tudor domain (human) inhibition; O75164; AlphaScreen JMJD2A-Tudor / H3K4me3 peptide binding; Potency, µM (titrated, usually from 114 µM), for the others: at the top dose activity change, negative = inhibition, actives largely listed as inhibitors; 4.4% of 390,000 active; AID 504339; further: potency means the concentration at half of the fitted maximal effect; on the % scale 0 is the no-effect control and ±100 the full control effect; nearly all actives have a fitted effect of over 50% in size
Target sequence (O75164 whole entry, looked up, the tested form may be a part): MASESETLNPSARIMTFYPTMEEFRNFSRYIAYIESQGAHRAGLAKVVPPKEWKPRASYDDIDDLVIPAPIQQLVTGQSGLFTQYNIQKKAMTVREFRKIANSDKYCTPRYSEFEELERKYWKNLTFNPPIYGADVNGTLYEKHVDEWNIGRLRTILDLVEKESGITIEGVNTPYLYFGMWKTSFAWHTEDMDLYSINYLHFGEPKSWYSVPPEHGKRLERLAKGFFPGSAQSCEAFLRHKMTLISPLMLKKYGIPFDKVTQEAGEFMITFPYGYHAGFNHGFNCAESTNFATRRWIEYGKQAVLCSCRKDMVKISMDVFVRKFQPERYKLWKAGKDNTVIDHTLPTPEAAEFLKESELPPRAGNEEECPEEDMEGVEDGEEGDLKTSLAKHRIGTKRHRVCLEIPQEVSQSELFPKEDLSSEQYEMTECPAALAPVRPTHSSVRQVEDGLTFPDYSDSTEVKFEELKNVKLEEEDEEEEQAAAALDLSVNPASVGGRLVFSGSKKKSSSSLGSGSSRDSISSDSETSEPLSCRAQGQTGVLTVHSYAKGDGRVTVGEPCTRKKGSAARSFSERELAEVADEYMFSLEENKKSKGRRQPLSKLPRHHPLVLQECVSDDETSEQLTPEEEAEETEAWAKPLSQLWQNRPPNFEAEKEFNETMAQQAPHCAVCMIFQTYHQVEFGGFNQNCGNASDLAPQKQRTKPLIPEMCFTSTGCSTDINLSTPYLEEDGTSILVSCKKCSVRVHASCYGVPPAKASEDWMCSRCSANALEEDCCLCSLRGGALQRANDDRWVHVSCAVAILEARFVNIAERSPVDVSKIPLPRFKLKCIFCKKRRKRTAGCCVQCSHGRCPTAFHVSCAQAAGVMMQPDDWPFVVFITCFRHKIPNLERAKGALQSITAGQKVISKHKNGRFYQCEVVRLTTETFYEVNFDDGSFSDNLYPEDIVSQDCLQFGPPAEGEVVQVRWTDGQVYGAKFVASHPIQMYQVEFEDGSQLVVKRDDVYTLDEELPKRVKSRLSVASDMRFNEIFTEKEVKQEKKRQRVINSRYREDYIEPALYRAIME
* = called active by the depositor; u = inconclusive; x = no result given; [ ] = another dose, or the depositor's remark. Unless noted, the call rests on the fitted dose curve; in most records, active means well fitted curve in the direction sought with a large enough effect; inconclusive means small, poorly fitted or top-dose-only effect, or another doubt; inactive means no such curve, though single readings can be large; an effect the other way counts as inactive or inconclusive.

SMILES	PI5P4K alpha inh	PLK1 PBD inh	HP1b chromo inh	BAZ2B block	G9a inh	JMJD2A Tudor
CN(C)/N=C/C=C1\CCC/C(=C\c2ccc(F)c(F)c2)C1=O	-3	-10%	u	40µM*	u	u
CCOC(=O)C1=C[C@@H](C(C)(C)C)N(S(=O)(=O)c2ccc(C)cc2)[C@H]1c1ccc(F)cc1	10	-5%	x	x	x	x
CCOC(=O)c1cc2c(=O)n3ccccc3nc2n(C(C)C)c1=NC(=O)C(C)(C)Oc1ccc(Cl)cc1	x	x	48%	4%	2%[59 µM]	7%
Cn1c(CCNC(=O)OC(C)(C)C)n[nH]c1=S	6	-1%	56%	-15%	u	40µM*
CC(C)[C@@H]1NC(=O)c2cc([N+](=O)[O-])cc(I)c2NCCCC[C@@H](C(=O)NC(CC(=O)O)C(N)=O)NC(=O)[C@H](CO)NC1=O (stereo partly specified)	x	x	x	50µM*	45µM*	x
CCOC(=O)C1CCN(C(=O)C2CCCN2S(=O)(=O)c2ccc(Cl)cc2)CC1 (stereo unspecified)	-8	-4%	55%	1%	x	12%
N#C/C(=C\c1ccc(O)c(O)c1)C(=O)N1CCCC1	-17	-3%	36%	x	13µM*	u
Cc1ccc2c(c1C)NC(C(=O)O)C1CC=CC21 (stereo unspecified)	x	19µM*	11µM*	7.1µM*	8.9µM*	7.9µM*
CC(C)CC(C(=O)OCC(=O)c1c(N)n(C)c(=O)n(C)c1=O)N1C(=O)c2ccccc2C1=O (stereo unspecified)	2	-2%	18%	-29%	11µM*	-31%
Cc1occc1C(=O)N/N=C/c1ccc2c(c1)OCO2	-54*	-1%	40%	-25%	0%	-14%
CCCc1nnc2n1N=C(c1ccc(C)cc1)CS2	-4	-5%	6%[57 µM]	-33%	79µM*	-14%
CCN(CC)C(=O)c1sc2c(c1C)c(=O)n(-c1ccc(Cl)c(Cl)c1)c(=O)n2Cc1cc(=O)n2c(C)cccc2n1	x	x	43%	0%	1%[59 µM]	u
O=C(CSc1nc(-c2ccccc2)cs1)Nc1ccccc1[N+](=O)[O-]	9	-6%	u	25µM*	u	u
CC1(C(=O)O)Sc2[nH]c(=O)sc2C2c3ccccc3OC(=O)C21 (stereo unspecified)	-91*	-26%	34%	u	u	-8%
Cc1ccc(CCNC(=O)c2cc3ccccn3n2)cc1	x	x	29%	-9%	2%[59 µM]	-2%
Cc1[nH][nH]c(=O)c1N=Nc1ccc(Cl)cc1	-3	0%	7%	-11%	u	-13%
O=C(Nc1nc2n(n1)C(c1ccccc1)C=C(c1ccccc1)N2)c1ccccc1 (stereo unspecified)	x	x	50%	20µM*	10µM*	56µM*
O=C(O)/C(=C\c1ccc(Cl)cc1)c1ccc(S(=O)(=O)N2CCCC2)s1	1	-3%	7%	u	u	-24%
Cc1ccccc1-n1c(-c2cccnc2)n[nH]c1=S	x	-1%	38%	-4%	5µM*	11µM*
COc1ccc(CNC(=O)c2ccc(S(=O)(=O)NCc3ccco3)cc2)cc1	0	-11%	11%	2%	49%[2.33 µM]	-23%
COc1ccc(/C=C/C(=O)NC(=S)Nc2ccc(S(=O)(=O)Nc3cc(C)on3)cc2)cc1	u	u	-7%	-25%	40µM*	-28%
COc1ccc(-c2[nH][nH]c(=O)c2NC(=O)c2ccc(C)cc2)cc1	-14	-6%	x	x	x	x
Cc1cccc(NC(=O)c2ccc(NCCO)c([N+](=O)[O-])c2)n1	-8	-19%	6%	89µM*	-16%	-22%
CC(=O)c1c(C)[nH]c(C(=O)OCC(=O)Nc2cc(Cl)ccc2[N+](=O)[O-])c1C	-7	2%	15%	u	50µM*	-15%
CC(C)(C)c1ccc(NC(=O)c2ccccc2)c([N+](=O)[O-])c1	1	-15%	u	u	u	50µM*
SMILES	PI5P4K alpha inh	PLK1 PBD inh	HP1b chromo inh	BAZ2B block	G9a inh	JMJD2A Tudor
Fc1ccc(-c2oncc2-c2nnnn2-c2ccccc2)cc1F	7	-3%	71%	0%	8%[59 µM]	-2%[57.1 µM]
CCCCN1CCc2c([nH]c3c(C)cccc23)C1=O	u	3.4µM*	u	-20%	-23%[59 µM]	20µM*
Cc1cccc(OCCCCCN2CCOCC2)c1C	1	5%	13%	3%	-5%	-14%
CS(=O)(=O)N1CCC[C@@]2(CCN(C(=O)Nc3cccc(C#N)c3)C2)C1	x	x	x	x	-1%[12.7 µM]	x
CCN(CC)S(=O)(=O)c1ccc(O)c(NS(=O)(=O)c2ccccc2F)c1	-19	24µM*	u	-5%	1.4µM*	-23%[57.1 µM]
COc1ccc(-c2ccc(C3C4C=CCC(C)C4C(=O)N3Cc3ccccc3)c(F)c2)cc1C (stereo unspecified)	x	x	27%	x	x	-33%
CCN(CC(=O)Nc1ccc(NC(C)=O)cc1)C(=O)c1cccc(S(=O)(=O)N2CCc3ccccc3C2)c1	2	-6%	28%	-6%	3.2µM*	-6%
CCCCn1c(CCC(=O)O)ccc1-c1cccs1	-9	-22%	-5%	u	u	u
COc1ccc(NC(=O)c2sc3nc(N4CCOCC4)c4c(c3c2N)CCCC4)cc1	-3	3%	x	x	x	x
CC(C)(c1ccccc1)c1ccc(OCCCNCCO)cc1	6	-21%	-7%	56µM*	-23%[12.7 µM]	-15%[11.4 µM]
FC(F)(F)c1cnc(-c2cnc(-c3ccncc3)nc2)c(Cl)c1	12	-5%	30%	4%	-6%	-14%
CCCN(C(=O)c1cc(Cl)nc2ccccc12)c1c(N)n(Cc2ccccc2)c(=O)[nH]c1=O	-1	3%	42%	-3%	7%[12.7 µM]	0%
CCn1cc(C(=O)NCc2cccnc2)c2cc(OC)c(OC)cc2c1=O	0	-6%	19%	9%	11µM*	-23%
CN1CCN(c2ncc3ncc(=O)n(Cc4cccs4)c3n2)CC1	x	x	x	x	-4%[12.7 µM]	x
CC(C)CCn1c(SCC(=O)N2CC(=O)Nc3ccccc32)nc2scc(-c3cccs3)c2c1=O	-67*	-13%	21%	-11%	-7%[59 µM]	-19%
COc1ccc(-n2ncc3c(NCc4cccs4)ncnc32)cc1	x	-3%	26%	-10%	5%[12.7 µM]	-8%
CCNC(=S)N(Cc1ccco1)Cc1cc2cc(OCC)ccc2[nH]c1=O	-7	-2%	11%	u	45µM*	-21%
Cc1ccc(S(=O)(=O)c2nc(-c3ccco3)oc2SCc2ccc(F)cc2)cc1	x	x	18%	-13%	u	-9%
COc1ccc2c(/C=C/c3cc[n+](C)cc3)c[nH]c2c1	11	25%	-10%	-8%	50µM*	-18%
CC(Sc1ccc2c(c1)OCCO2)C(=O)Nc1ccc(N2CCOCC2)cc1 (stereo unspecified)	-8	u	24%	-10%	50µM*	-7%
Cc1[nH]n(-c2ccc(Cl)cc2)c(=O)c1C(=O)c1ccccc1	4	-16%	28%	-7%	x	-29%
